Data on 11 molecules can be found in PubChem BioAssay (NCATS).

Records with an inconclusive call do not appear. The source made the active and inactive calls. Calls come from the whole dose curve; as a rule, active = well fitted inhibition curve with a large enough effect; inconclusive = small, poorly fitted or top-dose-only effect; inactive = flat fitted curve, though single readings scatter. Peptide text beside a SMILES is read from it.

What all share (experiment): qHTS profiling for inhibitors of Plasmodium falciparum proliferation (AID 504749); note: nearly all actives have a fitted effect of over 60% in size
Details in all cases: P. falciparum in erythrocytes, SYBR Green DNA, 72 h; series mostly up to 28.7 µM
For orientation: qHTS replaces the single test concentration by a dilution series.

Assay [1] relates to CP329. The essentials: (§1)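 SYBR Green fluorescence of parasite DNA, read after lysis and overnight dark incubation, measured growth over 72 h in erythrocyte culture at 0.3% parasitemia and 2.5% hematocrit. Data normalised to DMSO and 0.29 uM artemisinin, with plate-drift correction.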
For assay [2], the system named is CP335. The method in brief:
as §1

Assay [3] concerns DFO2036. The method in brief:
as §1

Assay [4] relates to DIV14. The method in brief: as §1
The subject of assay [5] is DIV17. The essentials: as §1
Assay [6] concerns DIV30. The essentials:
as §1

For assay [7], the system named is Dd2. The essentials: as §1
Assay [8] has as its system ECU. The essentials: as §1
Assay [9] has as its system FAB9. The method in brief: as §1
Assay [10] deals with GB4. The method in brief: as §1
Assay [11] relates to HB3. The method in brief: as §1
In assay [12] the test system is ICS. The method in brief: as §1
Assay [13] has as its system JCK. The method in brief:
as §1

Assay [14] relates to N140. The essentials: as §1
Assay [15] deals with P93_24. The method in brief:
as §1

Assay [16] relates to P94_40. The method in brief: as §1
In assay [17] the test system is PAD. The essentials:
as §1

Assay [18] deals with PC15. The essentials:
as §1

Assay [19] has as its system PC26. The essentials: as §1
Assay [20] has as its system PC49. The method in brief:
as §1
Potency is the fitted concentration of half-maximal effect.

With `CC1(C)S[C@@H]2[C@H](NC(=O)[C@@H](NC(=O)N3CCNC3=O)c3ccccc3)C(=O)N2[C@H]1C(=O)O`, the Potency entry in assay [1], in [2], in assay [3], in assay [4], in [5] and in assay [6] was “inactive” throughout. In addition, the Potency entry in assay [7], in assay [8], in assay [9], in [10], in assay [11] and in assay [12] was “inactive” throughout. The Potency entry in assay [13], in [14], in assay [15], in [16], in assay [17] and in [18] was “inactive” throughout. For the same molecule, the Potency entry in assay [19] and in assay [20] was “inactive” throughout.

On to `C[C@]12O[C@H](C[C@]1(O)CO)n1c3ccccc3c3c4c(c5c6ccccc6n2c5c31)CNC4=O`, for which the Potency in [1] is 426 nM (active); in assay [2], 239 nM (active); in assay [3] it was 316 nM (active); in [4] it was 120 nM (active); in [5] it was 135 nM (active); in assay [6], 269 nM (active). The Potency was 355 nM (active) in assay [7]; 398 nM (active) in assay [8]; 2000 nM (active) in assay [9]; 269 nM (active) in assay [10]; 447 nM (active) in assay [11]; 112 nM (active) in assay [12]. Besides, the Potency in [13] was 4470 nM (active); in [14], 282 nM (active); in assay [15] it was 355 nM (active); in assay [16] it was 282 nM (active); in assay [17] it was 251 nM (active); in assay [18] it was 447 nM (active). Further, the Potency in assay [19] is 239 nM (active); in assay [20], 891 nM (active).

With `C#CCOc1ccc2c(C)cc(=O)oc2c1`, the Potency result in assay [1], in assay [2], in assay [3], in [4], in assay [5] and in [6] was “inactive” each time. The Potency result in assay [7], in [8], in assay [9], in assay [10], in assay [11] and in assay [12] was “inactive” each time. Besides, the Potency entry in assay [13], in assay [14], in assay [15], in assay [16], in [17] and in assay [18] was “inactive” throughout. Moreover, the Potency result in assay [19] and in [20] was “inactive” throughout.

As to `CCC(=O)NCCC1CCc2ccc3c(c21)CCO3` (stereo not given), the Potency entry in assay [1], in assay [2], in [3], in [4], in [5] and in assay [6] was “inactive” each time. In addition, the Potency result in [7], in [8], in assay [9], in assay [10], in assay [11] and in assay [12] was “inactive” in each case. The Potency result in [13], in assay [14], in assay [15], in [16], in assay [17] and in assay [18] was “inactive” throughout. Also, the Potency entry in [19] and in [20] was “inactive” in each case.

Turning to `COc1ccc2c3c1O[C@H]1C[C@@H](O)C=C[C@@]31CCN(C)C2`, the Potency entry in assay [1], in assay [2], in assay [3], in assay [4], in assay [5] and in [6] was “inactive” throughout. In addition, the Potency result in [7], in assay [8], in assay [9], in assay [10], in [11] and in assay [12] was “inactive” in each case. The Potency entry in assay [13], in assay [14], in assay [15], in assay [16], in assay [17] and in assay [18] was “inactive” in each case. In addition, the Potency result in assay [19] and in [20] was “inactive” each time.

For the molecule `CC(NNC(=O)c1ccccc1)c1ccccc1` (stereo not given), the Potency result in assay [1], in [2], in [3], in assay [4], in assay [5] and in [6] was “inactive” throughout. Further, the Potency result in assay [7], in assay [8], in assay [9], in assay [10], in [11] and in assay [12] was “inactive” throughout. In addition, the Potency entry in assay [13], in assay [14], in [15], in assay [16], in [17] and in assay [18] was “inactive” each time. In addition, the Potency result in assay [19] and in [20] was “inactive” in each case.

On to `Nc1ncnc2c1ncn2[C@@H]1O[C@H](COP(=O)(O)OP(=O)(O)OP(=O)(O)O)[C@@H](O)[C@H]1O`, for which the Potency result in assay [1], in assay [2], in [3], in assay [4], in assay [5] and in assay [6] was “inactive” each time. For the same molecule, the Potency entry in assay [7], in assay [8], in [9], in [10], in assay [11] and in [12] was “inactive” in each case. The Potency result in [13], in [14], in assay [15], in assay [16], in assay [17] and in [18] was “inactive” in each case. Further, the Potency result in assay [19] and in [20] was “inactive” in each case.

With `CC(=O)N[C@@H](CC(=O)O)C(=O)N[C@@H](CCC(=O)O)C(=O)O` (Ac-Asp-Glu-OH), the Potency result in [1], in [2], in assay [3], in assay [4], in assay [5] and in [6] was “inactive” each time. For the same molecule, the Potency result in assay [7], in [8], in [9], in assay [10], in assay [11] and in assay [12] was “inactive” in each case. Further, the Potency result in [13], in assay [14], in [15], in [16], in assay [17] and in [18] was “inactive” throughout. Also, the Potency result in assay [19] and in [20] was “inactive” each time.

Consider `CCCCCCCC/C=C\CCCCCCCC(=O)O`, for which the Potency entry in assay [1], in assay [2], in assay [3], in assay [4], in assay [5] and in assay [6] was “inactive” throughout. For the same molecule, the Potency entry in assay [7], in assay [9], in assay [10], in assay [11], in assay [12] and in assay [13] was “inactive” in each case. In addition, the Potency result in [14], in [15], in assay [16], in assay [17], in assay [19] and in assay [20] was “inactive” throughout.

Take `O=C(COc1ccc(Cl)cc1)OCCNC12CC3CC(CC(C3)C1)C2`: the Potency entry in assay [1], in assay [2], in [3], in assay [4], in [5] and in assay [7] was “inactive” in each case. Moreover, the Potency entry in assay [8], in assay [9], in [11], in [12], in [13] and in assay [14] was “inactive” each time. Moreover, the Potency entry in assay [15], in assay [16], in assay [17], in [18], in [19] and in assay [20] was “inactive” each time.

For `CO[C@H]1C[C@@H]2CC[C@@H](C)[C@@](O)(O2)C(=O)C(=O)N2CCCC[C@H]2C(=O)O[C@H]([C@H](C)C[C@@H]2CC[C@@H](OCCO)[C@H](OC)C2)CC(=O)[C@H](C)/C=C(\C)[C@@H](O)[C@@H](OC)C(=O)[C@H](C)C[C@H](C)/C=C/C=C/C=C/1C`, the Potency was 4780 nM (active) in assay [1]; 1510 nM (active) in assay [2]; 1410 nM (active) in assay [3]; 1690 nM (active) in assay [4]; 1690 nM (active) in assay [5]; 1510 nM (active) in [6]. Also, the Potency is 891 nM (active) in assay [7]; 1780 nM (active) in assay [8]; 1690 nM (active) in assay [10]; 2000 nM (active) in assay [11]; 501 nM (active) in assay [12]; 10000 nM (active) in [13]. The Potency in assay [14] is 1000 nM (active); in [15], 1410 nM (active); in assay [16], 2000 nM (active); in [17], 1410 nM (active); in [18], 3160 nM (active); in assay [19], 2130 nM (active). Also, in [20], the Potency is 5010 nM (active).
